These results are taken from PubChem BioAssay (Tox21).

Assay [1] can be described thus: Nuclear factor erythroid 2-related factor 2/antioxidant responsive element (Nrf2/ARE) small molecule agonists: luciferase reporter gene qHTS assay in human keratinocytes (AID 1919969). Also: nearly all actives have a fitted effect of over 35% in size. Also: potency is read from the fitted curve at half-maximal effect.
Assay [2] addresses Gonadotropin-releasing hormone receptor (Homo sapiens) (UniProt P30968). In words: Human gonadotropin-releasing hormone receptor (GnRHR) small molecule agonists, calcium flux assay in GnRHR-HEK293 cells (AID 1920063). Also: nearly all actives have a fitted effect of over 35% in size. In a few lines:
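We seeded human GnRHR-expressing HEK293 cells for 18 hours, loaded them with calcium dye for an hour at 37 C, added test compounds, and recorded fluorescence intensity kinetically for three minutes.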

Assay [3] in a line: G protein-coupled receptor (GPCR) small molecule agonists, calcium flux assay: HEK293 wild type cell line counter screen (AID 1920065). In a few lines:
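Calcium-sensitive dye, loaded 1 h at 37 C into cells cultured 18 h, reports compound-evoked calcium release as fluorescence (Ex/Em 480/540), measured over 3 min. Agonist mode; 15-point titrations, triplicate.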

Assay [4] is described as follows: p53 small molecule agonists, cell-based qHTS assay with human liver microsomes (AID 1963577). In a few lines: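 Compounds act here after metabolic activation: human liver microsomes and NADPH, both at 0.5 mg/mL final, were co-added to p53RE-bla cells. Incubation ran 16 h at 37 C, followed by LiveBLAzer detection.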
Assay [5] can be described thus: p53 small molecule agonists, cell-based qHTS assay with rat liver microsomes (AID 1963578). Also: potency is read from the fitted curve at half-maximal effect. Summed up: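 Read-out is beta-lactamase reporter fluorescence (LiveBLAzer, 2 h, room temperature, dark) in p53RE-bla cells treated 16 h at 37 C with compound, rat liver microsomes and NADPH, both 0.5 mg/mL final.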
Assay [6] can be described thus: p53 small molecule agonists, cell-based qHTS assay with human liver microsomes: qHTS cell viability counter screen (AID 1963579). Also: nearly all actives have a fitted effect of over 45% in size. Also: potency is read from the fitted curve at half-maximal effect. Summed up:
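Cells carrying the p53 response-element beta-lactamase reporter are treated for 16 h at 37 C with test compounds in the presence of human liver microsomes and NADPH (both 0.5 mg/mL final); ATP-based CellTiter-Glo luminescence then reports viability.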

Assay [7] can be described thus: p53 small molecule agonists, cell-based qHTS assay: qHTS cell viability counter screen (AID 1963581). Also: nearly all actives have a fitted effect of over 45% in size. Also: potency is read from the fitted curve at half-maximal effect. Summed up:
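Following 5 h attachment, HCT-116 p53RE-bla cells took up compound for 16 h at 37 C; the reporter was read with B/G FRET substrate (2 h RT), and viability then via CellTiter-Glo ATP luminescence.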

Assay [8] is described as follows: p53 small molecule agonists, cell-based qHTS assay (AID 1963582; active = well fitted activation curve with a large enough effect in the signal ratio in the repeat runs, not every such curve was filed as active; the % refers to the signal ratio). Summed up:
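In this cell-based concentration-response screen, a p53 response element drives beta-lactamase; cells received DMSO-borne compounds after 5 h culture and were incubated a further 16 h before FRET substrate development.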

The target of assay [9] is 5-hydroxytryptamine receptor 2A (Homo sapiens) (UniProt P28223). Briefly: 5-hydroxytryptamine receptor 2A (HTR2A) small molecule antagonists, cell-based qHTS assay (AID 1963586). Also: nearly all actives have a fitted effect of over 45% in size. Also: potency is read from the fitted curve at half-maximal effect. Summed up:
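Antagonist-mode intracellular calcium assay: DOI (4 nM) added after 5 min compound pre-incubation at room temperature to dye-loaded HTR2A-CHO cells. Fluorescence followed for 3 min, sampled every second.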

For assay [10] the target is unchanged. In words: 5-hydroxytryptamine receptor 2A (HTR2A) small molecule agonists, cell-based qHTS assay (AID 1963587). Also: nearly all actives have a fitted effect of over 30% in size. Also: potency is read from the fitted curve at half-maximal effect. Summed up: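 CHO cells stably expressing human HTR2A, plated 18 h, loaded with calcium dye 1 h at 37 C. Agonist mode: compounds added and intracellular calcium fluorescence recorded kinetically for 2 min at 1 sec intervals.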
For assay [11], the target named is Muscarinic acetylcholine receptor M1 (Homo sapiens) (UniProt P11229). Briefly: Cholinergic receptor muscarinic 1 (CHRM1) small molecule antagonists, cell-based qHTS assay (AID 1963588). Also: nearly all actives have a fitted effect of over 40% in size. Summed up:
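CHRM1-CHO calcium-flux assay, antagonist mode. Cells were seeded 18 h, dye-loaded 1 h at 37 C and given compound for 5 min at RT, then acetylcholine was added at 50nM. FDSS fluorescence was read 3 min; 15 concentrations, three runs.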

For assay [12] the target is unchanged. In words: Cholinergic receptor muscarinic 1 (CHRM1) small molecule agonists, cell-based qHTS assay (AID 1963589). Also: nearly all actives have a fitted effect of over 35% in size. In a few lines:
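Measures agonist-induced intracellular calcium rise. Stable human CHRM1 CHO line, 1 h dye load at 37 C, compounds from DMSO, kinetic fluorescence read.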

A short description of assay [13]: cAMP Responsive Elements (CRE) small molecule agonists, cell-based qHTS assay (AID 1963590). Summed up: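 A CRE-responsive beta-lactamase reporter in HEK 293T cells was used. Treatment ran 3 h at 37 C; detection used LiveBLAzer B/G FRET substrate for 2 h at room temperature.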
A short description of assay [14]: cAMP Responsive Elements (CRE) small molecule antagonists, cell-based qHTS assay (AID 1963591; active = well fitted inhibition curve with a large enough effect in the signal ratio in the repeat runs, not every such curve was filed as active; the % refers to the signal ratio). In a few lines:
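HEK293T cells carrying a CRE-driven beta-lactamase reporter receive compound and NKH477 (0.25 uM final) for 3 h. Fluorescence from LiveBLAzer B/G FRET substrate is read after 2 h at room temperature.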

Assay [15] deals with D(2) dopamine receptor (Homo sapiens) (UniProt P14416). In words: Dopamine D2 receptor (DRD2) small molecule agonists, cell-based qHTS assay (AID 1963594). Also: nearly all actives have a fitted effect of over 35% in size. Summed up: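 HEK293 cells stably expressing human DRD2, pre-treated with PDE inhibitor Ro20-1724 (0.1 mM final) and compound 10 min at room temperature, then stimulated with NKH477 (200nM […]) for 30 min. cAMP read by HTRF (665/620 nm).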

For assay [16] the target is unchanged. Briefly: Dopamine D2 receptor (DRD2) small molecule antagonists, cell-based qHTS assay (AID 1963595; active = well fitted inhibition curve with a large enough effect in the signal ratio in the repeat runs, with a control signal flat; the % refers to the signal ratio; also: potency is read from the fitted curve at half-maximal effect). Summed up: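 DRD2-HEK293; 0.1 mM Ro20-1724; cpd 10 min RT; NKH477 200 nM + quinpirole 12 nM, 30 min RT; HTRF cAMP (cAMP-d2/anti-cAMP cryptate), 665/620 nm ratio after 1 h.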
Assay [17] deals with KiSS-1 receptor (Homo sapiens) (UniProt Q969F8). Briefly: Human kisspeptin (KISS1R) small molecule agonists, calcium flux assay in KISS1R-HEK293 cells (AID 1920064; active = well fitted activation curve with a large enough effect in the repeat runs). Summed up:
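Kinetic calcium assay, 1 s sampling over 3 min at Ex/Em 480/540, in HEK293 cells engineered with human KISS1R; compounds delivered in DMSO after 1 h dye loading.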

A short description of assay [18]: p53 small molecule agonists, cell-based qHTS assay with rat liver microsomes: qHTS cell viability counter screen (AID 1963580). Also: nearly all actives have a fitted effect of over 45% in size. Also: potency is read from the fitted curve at half-maximal effect. In a few lines: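 Viability is assessed in parallel with the p53 reporter read: HCT-116 p53RE-bla cells receive compounds plus rat microsomes and NADPH (0.5 mg/mL final apiece), incubate 16 h at 37 C, and then CellTiter-Glo luminescence is recorded.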

The target of assay [19] is Beta-2 adrenergic receptor (Homo sapiens) (UniProt P07550). In words: Adrenergic beta2 receptor (ADRB2) small molecule antagonists, cell-based qHTS assay (AID 1963592). Also: nearly all actives have a fitted effect of over 50% in size. Also: potency is read from the fitted curve at half-maximal effect. Summed up:
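Cells (CHO, stable ADRB2 overexpression) incubated 18-20hr at 37C; compounds added from DMSO; agonist mix (1nM isoproterenol, 100uM IBMX, 25uM Ro-20-1724) added; 0.5hr RT; d2-cAMP and anti-cAMP-cryptate added; 1hr RT; 665/615 nm read.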

The target is the same in assay [20]. In words: Adrenergic beta2 receptor (ADRB2) small molecule agonists, cell-based qHTS assay (AID 1963593). Also: potency is read from the fitted curve at half-maximal effect.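 As to activation: CHO cells stably overexpressing human ADRB2.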 In a few lines:
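CHO cells stably over-expressing ADRB2 were plated overnight at 37C, then dosed with compounds plus a stimulation mix containing 100uM IBMX and 25uM Ro-20-1724 for 0.5hr at room temperature. cAMP was measured by HTRF competition, 1hr.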

Values joined by “and” are separate entries in the source; they are usually repeats but may differ in a detail not shown here. Equal values may be shown once. Results filed as inconclusive are left out. Some structures have more than one record in an assay (separate samples or runs), and their calls can disagree. Active and inactive are the calls of the source. Unless noted, calls follow the shape of the full dose curve.

Gonadotropin-releasing hormone receptor (Homo sapiens), sequence (P30968 whole entry, looked up): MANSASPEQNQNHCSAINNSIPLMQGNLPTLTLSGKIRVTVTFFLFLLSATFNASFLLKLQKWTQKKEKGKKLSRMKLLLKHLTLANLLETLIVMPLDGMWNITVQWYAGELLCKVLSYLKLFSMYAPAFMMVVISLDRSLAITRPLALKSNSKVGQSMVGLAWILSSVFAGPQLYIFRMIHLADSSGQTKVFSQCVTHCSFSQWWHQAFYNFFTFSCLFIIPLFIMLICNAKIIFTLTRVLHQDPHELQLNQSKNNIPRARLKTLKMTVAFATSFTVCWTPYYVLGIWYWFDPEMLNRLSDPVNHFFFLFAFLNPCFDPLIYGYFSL
5-hydroxytryptamine receptor 2A (Homo sapiens), sequence (P28223 whole entry, looked up): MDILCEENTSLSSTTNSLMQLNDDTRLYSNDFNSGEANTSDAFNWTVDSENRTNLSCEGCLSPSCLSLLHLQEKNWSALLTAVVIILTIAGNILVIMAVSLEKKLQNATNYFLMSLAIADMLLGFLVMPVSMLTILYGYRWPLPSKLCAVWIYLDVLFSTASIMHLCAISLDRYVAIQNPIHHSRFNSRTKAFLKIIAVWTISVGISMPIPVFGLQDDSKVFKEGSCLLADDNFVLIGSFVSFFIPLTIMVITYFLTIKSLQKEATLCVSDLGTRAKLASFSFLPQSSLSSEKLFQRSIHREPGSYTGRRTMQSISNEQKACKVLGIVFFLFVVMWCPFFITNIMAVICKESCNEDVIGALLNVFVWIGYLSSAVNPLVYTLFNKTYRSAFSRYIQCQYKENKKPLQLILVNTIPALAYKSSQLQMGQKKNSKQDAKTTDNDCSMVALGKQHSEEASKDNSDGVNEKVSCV
Muscarinic acetylcholine receptor M1 (Homo sapiens), sequence (P11229 whole entry, looked up): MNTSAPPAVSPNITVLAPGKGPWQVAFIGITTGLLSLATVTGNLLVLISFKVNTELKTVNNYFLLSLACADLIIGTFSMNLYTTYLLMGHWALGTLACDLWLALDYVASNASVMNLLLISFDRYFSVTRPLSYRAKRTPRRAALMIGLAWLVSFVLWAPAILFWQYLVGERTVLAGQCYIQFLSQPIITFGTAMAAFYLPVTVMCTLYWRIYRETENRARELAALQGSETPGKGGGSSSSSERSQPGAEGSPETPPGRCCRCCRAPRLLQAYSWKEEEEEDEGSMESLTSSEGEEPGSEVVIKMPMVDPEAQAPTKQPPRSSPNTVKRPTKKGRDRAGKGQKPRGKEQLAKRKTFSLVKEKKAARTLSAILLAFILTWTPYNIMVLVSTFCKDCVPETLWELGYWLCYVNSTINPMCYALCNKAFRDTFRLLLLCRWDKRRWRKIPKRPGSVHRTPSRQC
Beta-2 adrenergic receptor (Homo sapiens), sequence (P07550 whole entry, looked up): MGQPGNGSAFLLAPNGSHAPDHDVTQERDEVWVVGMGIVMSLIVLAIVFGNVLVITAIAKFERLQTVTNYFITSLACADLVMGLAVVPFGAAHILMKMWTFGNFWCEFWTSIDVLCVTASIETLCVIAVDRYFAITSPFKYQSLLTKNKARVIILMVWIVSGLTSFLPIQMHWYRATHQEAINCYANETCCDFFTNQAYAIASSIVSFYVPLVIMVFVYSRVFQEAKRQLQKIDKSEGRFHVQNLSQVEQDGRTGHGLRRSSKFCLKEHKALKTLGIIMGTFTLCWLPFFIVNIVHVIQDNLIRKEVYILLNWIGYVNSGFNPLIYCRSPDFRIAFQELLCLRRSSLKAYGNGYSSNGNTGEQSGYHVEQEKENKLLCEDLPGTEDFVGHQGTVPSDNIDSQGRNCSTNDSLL
D(2) dopamine receptor (Homo sapiens), sequence (P14416 whole entry, looked up): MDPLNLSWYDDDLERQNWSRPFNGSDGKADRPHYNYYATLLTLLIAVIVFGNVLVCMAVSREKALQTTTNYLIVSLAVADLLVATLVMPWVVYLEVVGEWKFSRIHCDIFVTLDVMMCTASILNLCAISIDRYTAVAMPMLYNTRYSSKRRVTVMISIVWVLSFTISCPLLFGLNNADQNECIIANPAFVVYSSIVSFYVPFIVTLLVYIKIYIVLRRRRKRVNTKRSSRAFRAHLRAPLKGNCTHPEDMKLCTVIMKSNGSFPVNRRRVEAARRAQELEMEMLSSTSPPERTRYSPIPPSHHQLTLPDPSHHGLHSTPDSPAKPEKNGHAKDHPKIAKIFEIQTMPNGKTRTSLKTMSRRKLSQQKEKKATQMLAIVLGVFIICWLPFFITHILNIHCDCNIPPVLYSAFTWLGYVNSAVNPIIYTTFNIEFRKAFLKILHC
KiSS-1 receptor (Homo sapiens), sequence (Q969F8 whole entry, looked up): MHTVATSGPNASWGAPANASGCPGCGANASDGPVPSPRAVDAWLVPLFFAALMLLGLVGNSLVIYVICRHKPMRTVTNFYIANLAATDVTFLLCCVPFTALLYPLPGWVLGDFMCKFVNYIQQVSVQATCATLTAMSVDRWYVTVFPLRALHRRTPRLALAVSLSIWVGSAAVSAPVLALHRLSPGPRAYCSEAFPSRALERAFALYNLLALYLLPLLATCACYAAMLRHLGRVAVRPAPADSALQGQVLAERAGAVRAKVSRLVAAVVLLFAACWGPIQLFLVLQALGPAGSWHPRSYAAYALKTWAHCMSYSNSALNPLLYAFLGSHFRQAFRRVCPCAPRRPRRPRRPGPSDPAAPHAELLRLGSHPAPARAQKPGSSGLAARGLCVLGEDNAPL

With `c1ccoc1`, the Potency entry in [1], in assay [2], in [3], in [4], in assay [5] and in assay [6] was “inactive” throughout. For the same compound, the Potency entry in assay [7], in assay [8], in assay [9], in [10], in assay [11] and in [12] was “inactive” each time. Also, the Potency result in assay [13], in [14], in assay [15] and in assay [16] was “inactive” in each case.

Take `O=C(Cl)C(Cl)Cl`: the Potency result in assay [17], in [3], in [4], in [5], in assay [6] and in [18] was “inactive” each time. Further, the Potency result in assay [7], in assay [8], in assay [9], in assay [10], in assay [11] and in assay [12] was “inactive” in each case. Further, the Potency result in assay [13], in assay [14], in [19], in assay [15] and in assay [16] was “inactive” throughout.

As to `C[C@]12CC[C@H]3[C@@H](CC=C4C[C@@H](O)CC[C@@]43C)[C@@H]1CC[C@@H]2O`, the Potency entry in assay [2], in [17], in assay [3], in assay [4], in [5] and in assay [6] was “inactive” in each case. Besides, the Potency result in [7], in [8], in assay [13], in assay [14], in assay [19] and in [15] was “inactive” each time. For the same compound, in assay [16], the Potency result was “inactive”.

On to `c1cc2c(c(N3CCNCC3)c1)OCCO2`, for which the Potency entry in [1], in assay [2], in [17], in assay [4], in assay [5] and in [6] was “inactive” each time. The Potency result in assay [18], in assay [7], in assay [8], in [11], in [12] and in assay [13] was “inactive” throughout. Moreover, the Potency result in assay [14], in assay [15] and in assay [16] was “inactive” in each case. Besides, the Potency in assay [9] was 729 nM (active); in assay [10], 60.1 nM (active); in assay [19], 15000 nM (active).

As for `CCNc1nc(NC(C)(C)C)nc(SC)n1`, the Potency entry in [2], in assay [17], in assay [3], in assay [5], in assay [6] and in [18] was “inactive” each time. Moreover, the Potency result in assay [7], in [8], in assay [9], in assay [11], in assay [12] and in assay [13] was “inactive” each time. In addition, the Potency entry in assay [19], in assay [15] and in assay [16] was “inactive” throughout.

Turning to `CCCCCCn1cc[n+](C)c1`, the Potency entry in [2], in assay [3], in assay [6], in assay [18], in assay [7] and in [9] was “inactive” throughout. Also, the Potency result in [11], in assay [13], in assay [14], in assay [19], in assay [20] and in [15] was “inactive” in each case. Moreover, the Potency result in assay [16] is “inactive”.

On to `O=C(O)CCl`, for which the Potency result in assay [1], in assay [2], in [17], in assay [3], in assay [6] and in assay [18] was “inactive” in each case. Besides, the Potency entry in assay [9], in assay [10], in [11], in assay [12], in assay [13] and in [14] was “inactive” throughout. The Potency result in assay [19], in assay [20], in [15] and in [16] was “inactive” in each case.

Regarding `CCOP(=O)(OCC)SCCSCC`, in assay [1], the Potency entry is “inactive and 68.6 µM (active)”. Also, the Potency result in assay [2], in [3], in assay [18], in [7], in [8] and in assay [10] was “inactive” in each case. Moreover, the Potency entry in assay [11], in assay [12], in assay [13], in assay [14], in assay [19] and in assay [20] was “inactive” each time. Further, the Potency entry in assay [15] and in [16] was “inactive” in each case.

`CC(Cl)(Cl)C(=O)O`: the Potency result in [1], in [2], in assay [3], in assay [6], in assay [18] and in assay [7] was “inactive” each time. The Potency result in assay [9], in [10], in assay [11], in [12], in [13] and in assay [14] was “inactive” in each case. Further, the Potency entry in assay [19], in assay [20], in assay [15] and in assay [16] was “inactive” in each case.

As for `C=C(C)CCl`, the Potency entry in assay [1], in [2], in assay [3], in assay [4], in assay [5] and in assay [6] was “inactive” in each case. For the same compound, the Potency result in assay [18], in assay [7], in assay [10], in [11], in [12] and in [13] was “inactive” in each case. Also, the Potency result in assay [14], in [19], in assay [15] and in [16] was “inactive” throughout.

Turning to `CC(=O)[O][Hg][c]1ccccc1`, the Potency was 864 nM (active) and 2.66 µM (active) in assay [1]; 4.04 µM (active) and 5.13 µM (active) in [6]; 3.6 µM (active) and 5.76 µM (active) and 11.2 µM (active) in assay [18]; 1.61 µM (active) and 4.08 µM (active) and 5 µM (active) in [7]; 4730 nM (active) in assay [20]; 6.06 µM (active) and 2.73 µM (active) and 5.96 µM (active) in assay [16]. The Potency result in [17], in assay [3], in assay [4], in assay [5], in assay [9] and in [11] was “inactive” in each case.

As to `CCSC(=O)N1CCCCCC1`, the Potency result in assay [2], in [17], in [6], in [18], in assay [7] and in assay [8] was “inactive” in each case. The Potency result in assay [9], in [10], in assay [11], in assay [12], in assay [13] and in assay [14] was “inactive” throughout. Besides, the Potency result in assay [19], in [15] and in assay [16] was “inactive” throughout. Moreover, the Potency in [5] was 4.99 µM (active) and 2.57 µM (active).
